Data on 40 compounds can be found in PubChem BioAssay (NCI).

Each structure is given as a SMILES string. Compounds without any hit were thinned out: in the full panel of roughly 83,000, 20% have a hit.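 48-hour exposure, single concentration, 96-well plates; percent growth endpoint where 0 means no net growth. Active: below 10.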 Active and inactive are the calls of the source.

This experiment has as its system MDA-MB-468 breast. The experiment is described as follows: NCI-60 one-dose screen, 48 h (100 = growth as untreated, 0 = no growth, -100 = all killed). To be noted: 10 µM unless noted.
For the compound `Cc1cc(C)c(CC(=O)O)c(C)c1`, the growth was 111% (inactive).
As to `CC(C)[C@@]12C[C@@H](OC(=O)[C@H]3CO3)[C@@](C)(O1)[C@@H]1CC[C@@H](C)[C@H]1[C@@H]2OC(=O)/C=C/c1ccccc1`, the growth is 85.8% (inactive).
Take `O=C1NC(c2ccc(F)cc2)N=C2C(c3ccccc3)=NOC12` (stereo not given): the growth was 103% (inactive).
On to `COc1cc2ncnc(Nc3cccc(Cl)c3F)c2cc1OC(=O)N1CCN(C)C[C@H]1C`, for which the growth was -10.7% (active).
`CSc1ccc(N(C)c2nc(C)nc3c2CCC3)cc1`: the growth is 46.8% (inactive).
Then `Cc1cc(CSc2ccc(Cl)cc2)ccc1N`, with 102% (inactive).
With `O=Cc1cc2ccccc2nc1Nc1nccs1`, the growth was 57.2% (inactive).
To `O=C(CN1CCN(C(=O)c2ccccc2)CC1)Nc1ccccc1SCc1ccccc1` belongs 56.4% (inactive).
Take `CC1COCC(C)N1C1=C(Cl)C(=O)c2ccccc2C1=O` (stereo not given): the growth was -92% (active).
To `O=C1c2cccnc2C(=O)c2c1c(C(=O)OCCN1CCOCC1)c1ccccn21` belongs -2.61% (active); to `Oc1ccc(/C=N/N=C2c3ccccc3-c3ccccc32)c(O)c1`, -1.47% (active).
Take `CNCCCNCCCCNCCCN1C(=O)c2ccc3c4c(ccc(c24)C1=O)C(=O)N(CCCNCc1ccccc1OC)C3=O`: the growth was 28.6% (inactive).
Turning to `CC(C)=C1C=C2CC[C@@H]3[C@](C)(CCC[C@@]3(C)C(=O)O)[C@H]2CC1`, the growth is 0.17% (active).
Take `O=[N+]([O-])c1ccc(-c2nc(-c3ccccc3)c(-c3ccccc3)n2-c2ccccc2)cc1`: the growth is 2.29% (active).
Turning to `O=C(CCC(C(=O)c1ccccc1)c1ccccc1)c1ccccc1` (stereo not given), the growth is 35.9% (inactive).
As for `CCCCCCCCCCCCCCCCCCSC(=N)N`, the growth is 67.8% (inactive).
As for `CCN1CCN(CCNc2nccc(-c3c(-c4ccc(F)c(OC)c4)nc4sccn34)n2)S1(=O)=O`, the growth was 80.1% (inactive).
Regarding `CC(C)C[C@H](NC(=O)[C@@H](Cc1ccccc1)n1ccc(Nc2ccccc2)cc1=O)B(O)O`, the growth is -19.8% (active).
To `Cc1cc2c(cc1C)N(C(=O)CCl)CCN2C(=O)CCl` belongs -76% (active).
As to `O=C1NC(=S)NC(=O)C1=Cc1cn(Cc2cn(Cc3cccc4ccccc34)nn2)c2ccccc12`, the growth is 94.9% (inactive).
In the case of `Nc1ncnc2c1c(-c1ccc(Oc3ccccc3)cc1)nn2C[C@H]1SSC[C@@H]1O`, the growth was -26.7% (active).
Turning to `CN1C(=O)c2cc(Cl)nc3c(NC(=O)c4cccc(Cl)c4)c(Cl)c(NC(=O)c4cccc(Cl)c4)c1c23`, the growth is -19.6% (active).
To `Cc1cc2c3c(cccc3c1)C(=O)c1ccccc1-2` belongs 63.7% (inactive).
To `NC(=O)c1c(NC(=O)c2cccc(C(F)(F)F)c2)sc2c1CCC(=O)C2` belongs -38.1% (active); to `CC(C)=CCC[C@@H](C)[C@H]1CC[C@@]2(C)C3=C(CC[C@]12C)[C@@]1(C)CC[C@H](O)C(C)(C)[C@@H]1CC3`, 102% (inactive).
For `COc1ccc(/C=C2\Cc3c(Br)cccc3C2=O)c(OC)c1`, the growth is 49.6% (inactive).
As for `CC(=O)Nc1cscc1NC(C)=O`, the growth is 95.1% (inactive).
As to `Cc1c(C(=O)/C=C/c2ccc(Cl)cc2)nnn1-c1ccc2oc(=O)ccc2c1`, the growth is 85.9% (inactive).
Then `C#CCn1cnc2c(Nc3cccc(NC(=O)CCl)c3)ncnc21`, with 23.5% (inactive); and `Cc1ccc(Cl)cc1N1CCN(C(=O)[C@@H]2C[C@@H]2c2ccc(F)cc2)CC1`, with 75.3% (inactive); and `C=CC(=O)NCc1cccc(Nc2ncc(Br)c(NCCCNC(=O)C3CCC3)n2)c1`, with -80.4% (active).
As for `CCOC(=O)c1cnn(CC(O)c2ccc(F)cc2)c1NC(=O)Nc1ccccc1F` (stereo not given), the growth is 85.8% (inactive).
On to `c1ccc(-c2nc(N3CCNCC3)c3oc(-c4ccccc4)nc3n2)cc1`, for which the growth is -74% (active).
On to `Oc1cccc(-c2nc(N3CCOCC3)c3c4c(sc3n2)CCCC4)c1`, for which the growth was 46.1% (inactive).
`CSc1ncccc1C(=O)OCC(=O)Nc1oc(C)c2c(C)n[nH]c(=O)c12`: the growth was 98% (inactive).
To `Cc1ccc(S(=O)(=O)N2C/C(=C\c3cc(F)cc(F)c3)C(=O)/C(=C/c3cc(F)cc(F)c3)C2)cc1` belongs -43.3% (active); to `Cc1cc(=O)cc(C)n1-c1ccccc1`, 100% (inactive); to `C/C=C/C=N/NC(=S)Nc1ccccc1`, 107% (inactive).
As for `COc1cc(NC(=O)c2sc3nc4c(cc3c2N)C(O)CCC4)cc(OC)c1` (stereo not given), the growth was 54% (inactive).
For `Clc1ccc(-c2nc(NCCc3ccccc3)nc3c(NCCc4ccccc4)cnn23)cc1`, the growth was 47.8% (inactive).
